# Screening data: PubChem BioAssay, several laboratories
# TRAIL sens C8: viability loss with TRAIL in NB7+C8 cells, primary screen, TRAIL sensitizer project, cell-based, ATPlite luminescence; 1% of 360,000 active; inhibition (viability loss, TRAIL sensitization), % at 10 µM;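 active means compounds causing at least 50% loss of cell viability in the single-dose screen, relative to plate controls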
# TROY signal inh: inhibitors of TROY-driven NF-kB signaling, primary screen, Q293 LMP1-TROYcd cells, NF-kB luciferase, uHTS; Q293 LMP1-TROYcd NF-kB luciferase reporter, 4 h; inhibition, % at 10 µM; 0.98% of 360,000 active; AID 1347056, 2019;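 active means compounds whose plate-normalised and pattern-corrected inhibition of the luciferase reporter signal at the single screening dose is 50% or more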
# TWEAK-Fn14 inh: inhibitors of TWEAK-Fn14 signaling, primary screen, luciferase reporter cells, uHTS. TWEAK-stimulated Fn14 reporter cells, luciferase luminescence, 8 h. inhibition, % at 10 µM. 2% of 360,000 active; in the data active means inhibition above about 50%
# HIF-2a block: HIF-2a reporter inhibitors, primary screen, luminescence, 786-0 RCC cells; 786-0 RCC cells HIF-2a reporter, luciferase luminescence, overnight; 0.72% of 360,000 active; inhibition, % at 18.8 µM; AID 624352, 2012;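 active means inhibition of the luminescence signal of 40% or more relative to plate controls, in a single-dose primary screen at 18.75 µM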
# aSyn 5UTR inh: MLPCN primary screen, SNCA 5' untranslated region. alpha-synuclein 5'UTR reporter, inhibitor activity. inhibition, % (tested at 7.5 µM). AID 1813, 2009. 0.82% of 300,000 active; in the data active means inhibition above about 60%;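 further: H4 neuroglioblastoma cells stably carrying SNCA 5'UTR luciferase fusion; 0% = DMSO wells and 100% = positive control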
# HSP90 refold inh: HSP90 inhibitors, primary screen, cell lysate, luminescence. Heat shock protein HSP 90 (rabbit reticulocyte lysate; luciferase refolding). Rabbit reticulocyte lysate, luciferase refolding luminescence, 3 h. inhibition, % at 5.6 µM. 0.91% of 290,000 active;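 active means inhibition above the screen-wide mean plus 3 SD, computed separately per campaign, cut at about 16% in these data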;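 further: 0% = DMSO wells and 100% = 60 µM geldanamycin wells; inhibitors lower the luminescence because luciferase stays unfolded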
# * = called active by the depositor; . = no result shown. Compounds with a hit are over-represented: about 3.9% of the library has one in this group of screens.
SMILES,TRAIL sens C8,TROY signal inh,TWEAK-Fn14 inh,HIF-2a block,aSyn 5UTR inh,HSP90 refold inh
Fc1cccc(-c2cc3nc4c(c(N5CCN(c6cnccn6)CC5)n3n2)CCCC4)c1,.,.,.,.,.,9
CCOC(=O)C1(C)CCCN1C(=O)c1snnc1C (stereo not drawn),7,0,22,-5,.,.
O=C(NC(=S)Nc1ccccc1N1CCCCC1)c1ccco1,-3,-13,27,-6,12,-3
CC(CC(=O)c1ccc(F)cc1)N1CCN(c2ccccc2)CC1 (stereo not drawn),-3,5,-15,15,.,.
CCN(CC)C(=O)c1nn(Cc2ccccc2)c(=O)c2ccccc12,-4,5,0,10,15,-5
COc1ccc(/C(N)=N/OC(=O)c2ccc3c(c2)OCO3)cc1OC,82*,-68,-17,-267,-87,-2
COc1ccc(C(=O)N2CCC(C)(C(=O)O)C2)c(OC)c1 (stereo not drawn),1,-5,6,11,.,.
Cc1ccc(C)c(N2CCN(C(C(=O)NC3CCCC3)C(C)C)CC2)c1 (stereo not drawn),-2,.,.,-8,.,.
CCOC(=O)[C@]12Cc3c(cc(OC)c(OC)c3OC)[C@H]1N(C1CCCCC1)C(=O)c1cc(OC)ccc12,67*,40,38,32,.,.
COc1ccc(C)cc1Nc1n[n+](-c2ccccc2)c(-c2c(OC)ccc3ccccc23)s1,32,47,58*,-26,.,.
COc1ccc(O)c(C(=O)c2cnn(C(=O)c3cccc(S(=O)(=O)N(C)C)c3)c2)c1,-10,-19,35,-3,.,.
CCOC(=O)c1sc2nc(C)nc(NCc3ccccc3OC)c2c1C,13,31,54*,-11,-20,5
C#CCNC(=O)C[C@@H]1C[C@@]2(C(=O)OCC)CCC=C2N(Cc2ccc(Cl)cc2Cl)C1=O,9,-8,0,11,.,.
N#Cc1ccccc1N/C=C/C(=O)c1ccc(Cl)cc1,51*,-56,35,-182,-169,.
COc1ccc(OC)c(NC(=O)c2cccc(N3C(=O)C4C5C=CC(C6CC56)C4C3=O)c2)c1 (stereo not drawn),0,25,53*,2,-22,-2
Cc1ccc(Nc2nc(N)c3ccccc3n2)cc1Cl,69*,16,68*,-106,-5,8
Cc1ccc(-c2nc(=S)c3c(n2CCN2CCOCC2)CC(C)(C)OC3)cc1,-4,52*,21,-5,17,-1
N/C(=N\OC(=O)c1cccc(Cl)c1)c1cccnc1,64*,-45,-14,-211,-114,-1
O=C(O/N=C1\CCCc2ccccc21)c1cccs1,-5,80*,-23,-17,4,-1
C=CCn1c(O)c(C2=c3ccccc3=NC2=O)s/c1=N/c1nccs1,33,-6,-33,-1,-31,0
CCN(CC)c1ccc(/C=N/NC(=O)c2cccc(S(=O)(=O)Nc3ccccc3OC)c2)cc1,5,10,-2,9,-5,-1
Cc1ccc(C)c(NC(=O)CN(C)C(=O)c2ccc(COc3ccccc3)cc2)c1,-10,-26,-12,-104,.,.
CCCS(=O)(=O)NC(=O)C1(C)CCCN(C(=O)c2cccc(C)c2C)C1 (stereo not drawn),-3,2,1,14,.,.
CCCc1nc2ccccc2c(C(=O)OCC(=O)Nc2cccc(S(=O)(=O)N3CCOCC3)c2)c1CC,26,42,61*,10,-41,3
Cn1cc(SCC(=O)O)c2ccccc21,2,-7,-4,0,3,-1
SMILES,TRAIL sens C8,TROY signal inh,TWEAK-Fn14 inh,HIF-2a block,aSyn 5UTR inh,HSP90 refold inh
O=C1C(=Cc2cn(-c3ccccc3)nc2-c2ccc(OCc3ccccc3F)cc2)SC(=S)N1CCS(=O)(=O)O,1,14,18,11,.,.
O=C(OCc1nnc(-c2ccccc2)o1)c1cc2ccccc2cc1O,-1,-12,-6,-46,-29,3
COc1ccc(NC(=O)N2C3CCCC2CC(NC(=O)C2CC2)C3)cc1 (stereo not drawn),10,-2,77*,7,1,2
Cc1ccc(CNC(=O)C2CCC(=O)N(Cc3cccc(F)c3)C2)s1 (stereo not drawn),-12,-16,-2,-3,.,.
COc1ccc(-n2sc3c(c2=S)-c2cc(OC)ccc2NC3(C)C)cc1,3,9,0,41*,-1,-1
O=C(CN1CCCC1c1ccc2c(c1)OCCO2)NC(=O)Nc1ccccc1 (stereo not drawn),-4,60*,68*,-29,.,.
CC1(C(=O)Nc2ccc3nc[nH]c3c2)CCN1C(=O)C1(c2ccccc2)CCCC1 (stereo not drawn),-1,0,15,6,.,.
O=C(CCCN1C(=O)/C(=C/c2cccc(Br)c2)SC1=S)Nc1ccccn1,-2,11,49,66*,-8,-2
Nn1cnnc1N/N=C/c1cc(Br)cc(Br)c1O,0,27,-15,10,-5,68*
Cc1cc2nc(-c3ccc(SCC(=O)Nc4ccc5c(c4)OCCO5)nc3)[nH]c2cc1C,67*,-22,8,-254,-207,-1
Nc1ccc2oc(-c3cccs3)nc2c1,-7,-31,1,-259,-89,2
O=S(=O)(NCc1ccncc1)c1ccc(F)c(F)c1,-4,17,8,10,.,.
O=[N+]([O-])c1ccc(Sc2cc[n+]([O-])c3ccccc23)c([N+](=O)[O-])c1,18,3,77*,-40,-19,-2
COc1cccc(OC)c1C(=O)NCCc1ccccc1,-21,-10,7,12,10,.
O=C(NCc1ccccc1)c1nc(-c2c(F)cccc2F)oc1-c1ccccc1,-8,.,.,-120,.,.
CCOC(=O)c1sc(NC(=O)c2cccs2)cc1C,49,-41,-40,-341,-88,-4
Cc1cc(C)c2nc3sc(C(=O)N4CCOCC4)c(N)c3cc2c1,27,24,9,-134,88*,-3
CCOC(=O)[C@]12CCCC=C1N(Cc1ccc(Cl)cc1Cl)C(=O)[C@H](CC(=O)NCc1cccs1)C2,6,5,0,-52,.,.
COc1ccc(N(C(=O)c2ccncc2)S(=O)(=O)c2ccc3c4c(cccc24)C(=O)N3C)cc1,3,64*,34,23,-7,3
Cc1ccc(S(=O)(=O)N2C[C@H]3[C@H]4C(=O)N(C)C(=O)[C@H]4CC(=O)[C@H]3[C@@H]2c2ccccc2F)cc1,-10,-10,6,8,.,.
CC(C)c1ccc(NC(=O)CN(C)C2=NS(=O)(=O)c3ccccc32)cc1,4,-8,11,10,.,.
Nc1cccc2nc3ccccc3cc12,34,-62,-32,5,101*,0
